Assay results as given in the supplement of paper PMC10849652.
The full data set covers some 8,800 targets. This sample favours those with a hit. About 0.5% of all pairs of compound and target were hits.

Columns and labels:
Assay in all cases: log2 fold change, soluble protein after heating vs DMSO (PISA); higher = thermal stabilisation; K562 lysate, 10 uM; active = over 0.2 and 3.5 SD of the protein, either way, in both replicates (recomputed)
[1] = compound: CCCS(=O)(=O)Nc1ccc(F)c(C(=O)c2c[nH]c3ncc(-c4ccc(Cl)cc4)cc23)c1F [vemurafenib]
How it was run: (§1)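 Dounce homogenisation of K562 pellets in PBS pH 7.4 with 1 mM MgCl2 produced a crude extract, used at 1 mg/mL protein. Exposure to 10 μM compound lasted 30 min, and aliquots were then heated for 3 min across 48°C-58°C, pooled and brought to 0.5% NP-40 at 4°C. The supernatant after 21,000xg for 90 min was quantified by TMTpro 16plex LC-MS/MS with channel sums equalised. Duplicate values are given as log-two fold change in thermal stability relative to solvent controls.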

[2] = compound: CCCS(=O)(=O)Nc1ccc(F)c(C(=O)c2c[nH]c3ncc(Cl)cc23)c1F
How it was run: as §1

[3] = compound: CCN(CCCOc1ccc2c(Nc3cc(CC(=O)Nc4cccc(F)c4)[nH]n3)ncnc2c1)CCOP(=O)(O)O [barasertib]
How it was run: as §1

[4] = compound: CC[C@@H]1C(=O)N(C)c2cnc(Nc3ccc(C(=O)NC4CCN(C)CC4)cc3OC)nc2N1C1CCCC1
How it was run: as §1

[5] = compound: CC[C@@H]1C(=O)N(C)c2cnc(Nc3ccc(C(=O)N[C@H]4CC[C@H](N5CCN(CC6CC6)CC5)CC4)cc3OC)nc2N1C(C)C [volasertib]
How it was run: as §1

[6] = compound: CCn1cc(-c2ccnc3[nH]c(-c4cccc(CN(C)C)c4)cc23)c(-c2ccc(NC(=O)N(C)C)cc2)n1
How it was run: as §1

[7] = compound: CN1CCC(CNc2ccc3ncc(-c4cccc(OC(F)(F)F)c4)n3n2)CC1
How it was run: as §1

[8] = compound: CN1CCN(CCOc2cc(OC3CCOCC3)c3c(Nc4c(Cl)ccc5c4OCO5)ncnc3c2)CC1 [saracatinib]
How it was run: as §1

[9] = compound: CN1CCN(c2nc(C3=C(c4c[nH]c5ccccc45)C(=O)NC3=O)c3ccccc3n2)CC1 [sotrastaurin]
How it was run: as §1

[10] = compound: CCn1c(C(=O)N(C2CC2)C2CC2)cc2c3c(ncn3C)c(Nc3cc(C)n(C)n3)nc21
How it was run: as §1

Measured: log2 fold change

TNIK (UniProt C9J338)
inactive: [1] 0.151 | [2] 0.064 | [3] 0.028 | [4] 0.171 | [5] -0.011 | [6] -0.51 | [7] 0.341 | [8] 0.033 | [9] -0.026

TRAPPC10 (UniProt P48553)
inactive: [1] 0.022 | [2] 0.009 | [3] 0.027 | [4] -0.063 | [5] -0.052 | [10] 0.022 | [6] -0.061 | [7] 0.071 | [8] 0.016 | [9] -0.039

TPM3 isoform 3 (UniProt P06753)
inactive: [1] -0.082 | [2] 0.011 | [4] -0.187 | [5] 0.036 | [10] 0.029 | [6] -0.493 | [7] 0.184 | [8] 0.009 | [9] 0.028

TNKS (UniProt O95271)
inactive: [1] -0.035 | [2] 0.124 | [4] 0.055 | [5] -0.11 | [10] 0.027 | [6] 0.207 | [7] -0.092 | [8] -0.007 | [9] 0.021

TDRD3 isoform 3 (UniProt Q9H7E2)
inactive: [1] 0.012 | [2] -0.01 | [3] -0.043 | [4] 0.041 | [5] -0.054 | [10] 0.137 | [6] 0.164 | [7] -0.078 | [8] -0.094 | [9] 0.014

TRIM56 (UniProt Q9BRZ2)
inactive: [1] 0.026 | [2] 0.026 | [3] -0.039 | [4] 0.006 | [5] -0.029 | [10] -0.04 | [6] 0.227 | [7] -0.102 | [8] 0.031 | [9] -0.019

UBE3B (UniProt Q7Z3V4)
Sequence of UniProt Q7Z3V4 (Q7Z3V4 whole entry, looked up): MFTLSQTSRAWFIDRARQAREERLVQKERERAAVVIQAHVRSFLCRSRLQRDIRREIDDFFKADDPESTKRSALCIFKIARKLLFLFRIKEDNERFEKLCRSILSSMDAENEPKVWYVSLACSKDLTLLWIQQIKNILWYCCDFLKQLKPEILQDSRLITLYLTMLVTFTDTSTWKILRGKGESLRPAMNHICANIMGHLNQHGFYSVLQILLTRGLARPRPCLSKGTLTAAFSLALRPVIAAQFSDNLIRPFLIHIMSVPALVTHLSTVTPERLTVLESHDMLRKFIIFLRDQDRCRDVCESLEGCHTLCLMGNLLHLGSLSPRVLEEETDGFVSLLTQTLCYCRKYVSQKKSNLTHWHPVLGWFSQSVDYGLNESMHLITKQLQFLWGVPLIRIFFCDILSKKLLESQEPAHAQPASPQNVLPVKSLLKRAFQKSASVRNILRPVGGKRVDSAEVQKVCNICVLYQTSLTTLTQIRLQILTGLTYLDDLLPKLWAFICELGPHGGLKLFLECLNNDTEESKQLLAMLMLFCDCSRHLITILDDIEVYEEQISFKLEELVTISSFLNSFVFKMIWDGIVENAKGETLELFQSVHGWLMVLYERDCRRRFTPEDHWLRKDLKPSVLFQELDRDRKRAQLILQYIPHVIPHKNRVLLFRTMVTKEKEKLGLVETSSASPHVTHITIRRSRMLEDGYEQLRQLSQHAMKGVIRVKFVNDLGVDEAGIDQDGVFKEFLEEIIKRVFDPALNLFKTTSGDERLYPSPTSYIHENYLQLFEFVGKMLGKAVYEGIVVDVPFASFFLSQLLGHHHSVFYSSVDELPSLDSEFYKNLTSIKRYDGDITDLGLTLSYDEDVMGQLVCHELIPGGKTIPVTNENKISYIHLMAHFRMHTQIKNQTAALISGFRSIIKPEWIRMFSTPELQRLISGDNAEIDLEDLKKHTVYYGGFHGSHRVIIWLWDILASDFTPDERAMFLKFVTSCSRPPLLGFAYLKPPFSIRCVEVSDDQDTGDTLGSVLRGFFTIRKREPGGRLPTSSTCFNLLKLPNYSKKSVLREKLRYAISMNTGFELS
inactive: [1] 0.102 | [2] -0.052 | [3] 0.175 | [4] 0.016 | [5] -0.044 | [10] 0.029 | [6] -0.099 | [7] -0.132 | [8] -0.069 | [9] 0.055

TPM3 (UniProt P06753)
inactive: [1] -0.008 | [2] 0.009 | [3] -0.02 | [4] 0.043 | [5] 0.021 | [10] 0.013 | [6] 0.182 | [7] -0.062 | [8] -0.011 | [9] -0.031

TFAP4 (UniProt Q01664)
inactive: [1] 0.105 | [2] 0.021 | [3] 0.072 | [4] 0.131 | [5] -0.112 | [10] 0.129 | [6] 0.597 | [7] -0.189 | [9] 0.007

TLK2 isoform 2 (UniProt Q86UE8)
active: [9] 0.26
inactive: [1] -0.015 | [2] -0.011 | [3] 0.017 | [4] -0.068 | [5] -0.03 | [10] -0.009 | [6] -0.171 | [7] 0.085 | [8] 0.021

UBL4A (UniProt P11441)
active: [6] 0.33
inactive: [1] -0.032 | [2] -0.001 | [3] 0.089 | [4] -0.081 | [5] -0.02 | [10] 0.121 | [7] -0.094 | [8] 0.028 | [9] 0

TNIK isoform 4 (UniProt Q9UKE5)
inactive: [1] 0.002 | [2] -0.015 | [3] -0.034 | [4] 0.025 | [5] 0 | [10] 0.011 | [6] 0.071 | [7] 0.099 | [8] 0.071 | [9] 0.056

TIAL1 isoform 2 (UniProt Q01085)
inactive: [1] -0.009 | [2] 0.014 | [3] -0.023 | [4] 0.072 | [5] 0.005 | [10] 0.002 | [6] -0.076 | [7] 0.056 | [8] -0.02 | [9] -0.017

TTC37 (UniProt Q6PGP7)
Sequence of UniProt Q6PGP7 (Q6PGP7 whole entry, looked up): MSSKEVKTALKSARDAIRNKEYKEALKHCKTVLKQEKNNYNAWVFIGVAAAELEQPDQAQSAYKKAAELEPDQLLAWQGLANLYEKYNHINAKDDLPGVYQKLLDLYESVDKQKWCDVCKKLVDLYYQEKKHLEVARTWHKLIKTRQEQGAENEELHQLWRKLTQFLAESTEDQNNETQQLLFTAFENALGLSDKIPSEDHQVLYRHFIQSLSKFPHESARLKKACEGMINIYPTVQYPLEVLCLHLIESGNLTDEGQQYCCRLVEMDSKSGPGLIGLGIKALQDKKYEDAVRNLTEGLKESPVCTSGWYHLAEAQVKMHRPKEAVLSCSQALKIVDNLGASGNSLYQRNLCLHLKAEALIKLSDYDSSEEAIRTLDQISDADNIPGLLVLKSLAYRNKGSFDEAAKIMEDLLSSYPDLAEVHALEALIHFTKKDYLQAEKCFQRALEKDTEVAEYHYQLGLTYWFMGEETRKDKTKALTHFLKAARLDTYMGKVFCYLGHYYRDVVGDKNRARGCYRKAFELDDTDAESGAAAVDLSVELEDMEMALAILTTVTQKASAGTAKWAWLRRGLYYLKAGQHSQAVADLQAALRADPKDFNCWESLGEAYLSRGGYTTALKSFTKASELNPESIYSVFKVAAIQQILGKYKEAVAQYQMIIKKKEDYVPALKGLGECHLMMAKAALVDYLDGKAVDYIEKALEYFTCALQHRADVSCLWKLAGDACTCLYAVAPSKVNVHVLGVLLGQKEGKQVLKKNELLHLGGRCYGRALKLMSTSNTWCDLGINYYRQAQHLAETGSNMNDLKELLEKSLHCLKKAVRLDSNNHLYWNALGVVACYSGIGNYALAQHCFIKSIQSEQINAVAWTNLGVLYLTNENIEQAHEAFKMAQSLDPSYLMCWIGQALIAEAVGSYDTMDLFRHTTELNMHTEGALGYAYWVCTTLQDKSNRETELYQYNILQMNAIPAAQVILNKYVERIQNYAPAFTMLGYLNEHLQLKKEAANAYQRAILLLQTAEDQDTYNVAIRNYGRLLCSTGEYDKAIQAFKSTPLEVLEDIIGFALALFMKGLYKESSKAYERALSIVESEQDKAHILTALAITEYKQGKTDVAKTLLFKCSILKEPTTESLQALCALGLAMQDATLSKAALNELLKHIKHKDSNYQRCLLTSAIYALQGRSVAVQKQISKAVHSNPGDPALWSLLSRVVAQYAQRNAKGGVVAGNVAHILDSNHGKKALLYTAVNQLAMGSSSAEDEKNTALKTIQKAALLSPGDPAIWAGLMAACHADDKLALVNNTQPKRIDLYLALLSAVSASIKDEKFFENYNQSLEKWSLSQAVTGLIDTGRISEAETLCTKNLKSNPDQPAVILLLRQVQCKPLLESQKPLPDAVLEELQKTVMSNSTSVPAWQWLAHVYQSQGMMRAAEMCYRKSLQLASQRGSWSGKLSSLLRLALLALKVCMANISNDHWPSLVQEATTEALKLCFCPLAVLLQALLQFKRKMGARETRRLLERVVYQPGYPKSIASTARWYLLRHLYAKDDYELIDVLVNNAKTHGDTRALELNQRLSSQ
inactive: [1] 0.053 | [2] -0.068 | [3] 0.018 | [5] 0.011 | [10] 0.045 | [8] 0.013 | [9] -0.019

TMEM14C (UniProt Q9P0S9)
Sequence of UniProt Q9P0S9 (Q9P0S9 whole entry, looked up): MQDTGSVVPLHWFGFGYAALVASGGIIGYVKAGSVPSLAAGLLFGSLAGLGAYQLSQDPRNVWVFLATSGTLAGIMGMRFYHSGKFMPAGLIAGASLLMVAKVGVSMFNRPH
inactive: [1] 0.027 | [2] 0.087 | [3] -0.038 | [4] 0.129 | [5] 0.045 | [10] -0.053 | [8] -0.088 | [9] 0.06

TFPI (UniProt P10646)
Sequence of UniProt P10646 (P10646 whole entry, looked up): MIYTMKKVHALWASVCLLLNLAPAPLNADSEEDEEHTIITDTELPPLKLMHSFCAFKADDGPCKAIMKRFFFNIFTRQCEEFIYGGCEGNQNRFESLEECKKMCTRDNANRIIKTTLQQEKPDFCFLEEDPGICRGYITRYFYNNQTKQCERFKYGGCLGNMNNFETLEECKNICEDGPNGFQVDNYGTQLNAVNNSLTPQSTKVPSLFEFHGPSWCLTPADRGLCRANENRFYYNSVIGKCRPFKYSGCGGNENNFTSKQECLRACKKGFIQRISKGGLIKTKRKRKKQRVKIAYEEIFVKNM
active: [6] 0.689
inactive: [1] -0.079 | [2] 0.005 | [3] 0.015 | [4] -0.019 | [5] 0.016 | [10] 0.093 | [7] -0.321 | [9] 0.167

UBE3C (UniProt Q15386)
inactive: [1] -0.001 | [2] 0.006 | [3] 0.016 | [4] -0.021 | [5] -0.073 | [10] 0.086 | [6] -0.075 | [7] 0.002 | [8] 0.04 | [9] 0.03

TOR3A (UniProt Q9H497)
Sequence of UniProt Q9H497 (Q9H497 whole entry, looked up): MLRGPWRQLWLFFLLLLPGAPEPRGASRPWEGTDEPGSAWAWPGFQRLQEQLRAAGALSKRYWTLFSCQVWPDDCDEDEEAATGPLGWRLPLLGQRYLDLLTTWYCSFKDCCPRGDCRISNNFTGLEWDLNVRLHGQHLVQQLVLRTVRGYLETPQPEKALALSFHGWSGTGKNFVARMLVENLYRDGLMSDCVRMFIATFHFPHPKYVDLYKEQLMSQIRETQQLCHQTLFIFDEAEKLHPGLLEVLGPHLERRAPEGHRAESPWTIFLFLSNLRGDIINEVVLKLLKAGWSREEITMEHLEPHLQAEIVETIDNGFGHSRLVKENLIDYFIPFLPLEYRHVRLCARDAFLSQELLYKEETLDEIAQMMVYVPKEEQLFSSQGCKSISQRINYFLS
inactive: [1] -0.001 | [2] -0.11 | [3] -0.031 | [4] -0.013 | [5] -0.05 | [10] -0.006 | [6] -0.123 | [7] 0.057 | [8] 0.014 | [9] 0.03

UBIAD1 (UniProt Q9Y5Z9)
inactive: [1] -0.004 | [2] 0.043 | [4] 0.005 | [5] 0.046 | [10] -0.083 | [6] 0.045 | [7] -0.335 | [8] -0.036 | [9] -0.079

TFIP11 (UniProt Q9UBB9)
inactive: [1] 0.017 | [2] 0.025 | [3] -0.09 | [4] -0.018 | [5] -0.059 | [10] 0.048 | [6] -0.027 | [7] -0.037 | [8] 0.018 | [9] 0.027

TRIP13 (UniProt Q15645)
Sequence of UniProt Q15645 (Q15645 whole entry, looked up): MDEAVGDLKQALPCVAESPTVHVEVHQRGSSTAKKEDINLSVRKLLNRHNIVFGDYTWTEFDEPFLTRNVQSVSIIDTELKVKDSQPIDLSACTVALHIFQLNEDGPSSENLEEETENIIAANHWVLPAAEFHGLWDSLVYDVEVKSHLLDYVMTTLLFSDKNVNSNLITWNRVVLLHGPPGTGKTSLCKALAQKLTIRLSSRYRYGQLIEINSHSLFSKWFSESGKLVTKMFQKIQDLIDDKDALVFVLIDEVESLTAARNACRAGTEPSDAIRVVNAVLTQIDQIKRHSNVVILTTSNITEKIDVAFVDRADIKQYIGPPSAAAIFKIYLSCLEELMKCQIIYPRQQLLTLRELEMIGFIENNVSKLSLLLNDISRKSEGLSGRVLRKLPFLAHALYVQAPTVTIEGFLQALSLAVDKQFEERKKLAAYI
inactive: [1] -0.036 | [2] 0 | [3] 0.033 | [4] -0.083 | [5] -0.089 | [10] 0.034 | [6] 0.003 | [7] -0.019 | [8] 0.008 | [9] 0.05

TMEM177 (UniProt Q53S58)
inactive: [1] -0.057 | [2] 0.011 | [3] 0.063 | [4] -0.005 | [5] -0.076 | [10] 0.078 | [6] 0.056 | [7] -0.161 | [9] -0.017

TBC1D8B (UniProt Q0IIM8)
active: [6] -0.308
inactive: [1] -0.007 | [2] -0.025 | [3] 0.108 | [4] 0.096 | [5] 0.072 | [10] -0.024 | [7] 0.192 | [8] -0.047 | [9] -0.042

TRIM65 (UniProt Q6PJ69)
inactive: [1] 0.025 | [2] 0.085 | [3] 0.013 | [4] 0.026 | [5] -0.076 | [10] 0 | [6] -0.056 | [7] 0.008 | [8] -0.022 | [9] 0.022

TTL (UniProt Q8NG68)
inactive: [1] -0.066 | [2] 0.053 | [3] 0 | [4] -0.231 | [5] -0.116 | [10] 0.021 | [6] 0.009 | [7] -0.044 | [8] -0.068 | [9] 0.078

TMEM167B (UniProt Q9NRX6)
Sequence of UniProt Q9NRX6 (Q9NRX6 whole entry, looked up): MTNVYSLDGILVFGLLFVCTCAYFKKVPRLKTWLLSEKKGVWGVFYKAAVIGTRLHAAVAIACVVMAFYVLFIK
inactive: [1] 0.058 | [2] -0.057 | [3] -0.009 | [4] 0.053 | [5] 0.038 | [10] -0.028 | [7] 0.086 | [9] 0.056
active: [6] -0.472

THOC5 (UniProt Q13769)
inactive: [1] 0.005 | [2] 0.013 | [3] -0.023 | [4] -0.031 | [5] -0.008 | [10] 0.008 | [6] 0.02 | [7] -0.008 | [8] 0.024 | [9] 0.013

TPM1 isoform 4 (UniProt P09493)
Sequence of UniProt P09493 (P09493 whole entry, looked up): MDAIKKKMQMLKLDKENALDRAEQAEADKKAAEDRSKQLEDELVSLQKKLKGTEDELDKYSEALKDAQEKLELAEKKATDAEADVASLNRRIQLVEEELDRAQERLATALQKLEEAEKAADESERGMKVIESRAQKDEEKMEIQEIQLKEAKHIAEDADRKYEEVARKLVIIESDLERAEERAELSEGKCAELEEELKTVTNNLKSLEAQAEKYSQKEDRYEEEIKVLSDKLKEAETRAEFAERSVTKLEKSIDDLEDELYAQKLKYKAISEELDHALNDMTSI
inactive: [1] -0.049 | [2] -0.012 | [3] -0.036 | [4] -0.018 | [5] 0.033 | [10] 0.013 | [6] 0.106 | [7] -0.149 | [8] 0.031 | [9] -0.012

TRAPPC12 (UniProt Q8WVT3)
Sequence of UniProt Q8WVT3 (Q8WVT3 whole entry, looked up): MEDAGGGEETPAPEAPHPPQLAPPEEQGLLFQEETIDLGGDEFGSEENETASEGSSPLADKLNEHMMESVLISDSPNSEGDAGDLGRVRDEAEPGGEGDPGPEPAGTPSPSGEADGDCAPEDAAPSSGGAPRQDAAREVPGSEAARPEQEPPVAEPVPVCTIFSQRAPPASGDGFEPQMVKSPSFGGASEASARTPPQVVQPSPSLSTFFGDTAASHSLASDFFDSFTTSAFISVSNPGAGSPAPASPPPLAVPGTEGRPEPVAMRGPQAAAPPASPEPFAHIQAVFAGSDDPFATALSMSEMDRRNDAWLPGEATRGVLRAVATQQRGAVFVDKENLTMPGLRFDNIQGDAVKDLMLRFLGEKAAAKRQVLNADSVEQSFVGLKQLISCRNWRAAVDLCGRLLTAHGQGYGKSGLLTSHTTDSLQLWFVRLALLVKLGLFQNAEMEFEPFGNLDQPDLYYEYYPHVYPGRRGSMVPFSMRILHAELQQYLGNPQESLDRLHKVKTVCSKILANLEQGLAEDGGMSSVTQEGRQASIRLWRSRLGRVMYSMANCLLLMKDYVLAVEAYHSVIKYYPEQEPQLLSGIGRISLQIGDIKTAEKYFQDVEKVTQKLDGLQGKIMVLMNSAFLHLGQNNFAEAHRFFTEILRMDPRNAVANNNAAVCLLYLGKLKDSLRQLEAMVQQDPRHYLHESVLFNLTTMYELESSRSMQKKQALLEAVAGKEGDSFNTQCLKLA
inactive: [1] 0.039 | [2] -0.001 | [3] -0.007 | [4] 0.047 | [5] -0.083 | [10] -0.03 | [6] -0.027 | [7] -0.009 | [8] 0.028 | [9] -0.003

TBL3 (UniProt Q12788)
inactive: [1] 0.02 | [2] 0.003 | [3] 0.042 | [4] -0.018 | [5] -0.006 | [10] 0.004 | [6] -0.005 | [7] -0.012 | [8] 0.026 | [9] 0.009
